Source: PubChem BioAssay
D2 PAM-1 – D2 dopamine receptor (human) potentiation. AID 485347. actives 0.34% (n = 340,000). potentiation, % at 10 µM. HEK293 T-REx D2, calcium flux, EC20 dopamine potentiation;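 active = potentiation over 3 SD above the plate norm, cut at about 30% in these data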; note: 0% is about no effect
Target sequence (P14416 whole entry, looked up): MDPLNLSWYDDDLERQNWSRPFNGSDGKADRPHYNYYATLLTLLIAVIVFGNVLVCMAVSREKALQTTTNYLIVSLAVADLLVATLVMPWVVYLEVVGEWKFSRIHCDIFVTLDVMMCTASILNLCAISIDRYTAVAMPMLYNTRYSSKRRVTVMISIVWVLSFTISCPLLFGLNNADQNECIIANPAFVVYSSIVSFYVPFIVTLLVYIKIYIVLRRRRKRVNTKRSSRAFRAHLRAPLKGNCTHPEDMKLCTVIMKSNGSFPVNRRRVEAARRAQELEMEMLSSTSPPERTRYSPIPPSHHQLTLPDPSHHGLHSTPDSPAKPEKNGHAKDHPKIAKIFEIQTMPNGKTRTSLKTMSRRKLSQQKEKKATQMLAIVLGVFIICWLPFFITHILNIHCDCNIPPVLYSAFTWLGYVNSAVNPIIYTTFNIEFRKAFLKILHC
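Potentiation of an EC20 dopamine calcium response measured kinetically over 180 s, after a preceding 180 s compound-only read flagging agonists. Cells: inducible Hek293 Trex D2 line, 4000/well, cultured overnight at 30 C before dye loading.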
D2 ag-1 – human D2 receptor agonism in beta-arrestin assay; P14416; DiscoveRx PathHunter D2 beta-arrestin, luminescence, 90 min; 100% = 57 uM dopamine signal; activation, % (no concentration beside the values); actives 0.084% (n = 360,000); AID 624465; in the data active = activation above about 40%
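DiscoveRx PathHunter D2 beta-arrestin cells (2,100/well) attached overnight, then compound-stimulated 90 min at 37 C in HBSS/10 mM HEPES/0.1% Tween-20 buffer; beta-galactosidase complementation read by luminescence after 1 h at ambient temperature. Dopamine 57 uM final (EC100) as control.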
D2 ag-2 – activates the human D2 dopamine receptor | AID 485358 | activation, % at 2 µM | HEK293 T-REx D2 cells, calcium flux agonist mode | actives 0.53% (n = 340,000);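 active = activation over 3 SD above normal in the single-dose calcium agonist read, cut at about 30% in these data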; note: 0% is about no effect
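HEK293 Trex D2 cells, tetracycline-induced, o/n 30 C 5% CO2; no-wash Ca dye, RT 30–90 min; 10-cycle baseline, 23 nl cpd added, kinetic Ca read 180 s; agonist hits = positive Ca response.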
D2 PAM-2 – positive allosteric modulators of human D2 dopamine receptor. DiscoveRx D2 beta-arrestin cells, luminescence, 90 min; 100% = 57 uM dopamine signal. potentiation, % (no concentration beside the values). actives 0.23% (n = 360,000); in the data active = potentiation above about 50%
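D2 cells co-treated with compound plus 50 nM dopamine (EC20) for 90 min at 37 deg C to detect potentiation. Beta-arrestin recruitment was read as enzyme-fragment luminescence after 1 h at ambient temperature. Full response was set by 57 uM dopamine.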
D2 antag – D2 dopamine receptor (human) antagonism; AID 485344; P14416; actives 2% (n = 340,000); inhibition, % at 10 µM; HEK293 TREx D2 cells, calcium flux, dopamine EC80; in the data active = inhibition above about 30%; inactive = below that, where a call was filed; note: 0% is about no effect
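Dopamine at EC80 is the agonist stimulus; test compounds precede it by 180 s. Calcium flux read kinetically in a force-coupled, inducible HEK293 T-REx D2 cell line.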
Numbers without * were called inactive; ! = a repeat was not active. Hits are enriched below; roughly 2.4% of the tested compounds scored in any of these assays.

`COc1ccc(OCC(O)CNC(=O)Nc2cc(C)cc(C)c2)cc1` (stereo unspecified) gave D2 PAM-1 -16, D2 ag-1 -5, D2 ag-2 -1, D2 PAM-2 -27 and D2 antag 30*.
COc1ccc(-c2cc3ccccc3n2CC(O)CNCCO)cc1 (stereo unspecified) was read as D2 ag-1 -2 and D2 PAM-2 -17.
`CCN(CC1CCCN(CCc2cccc(F)c2)C1)C(=O)c1ccoc1C` (stereo unspecified) gave D2 ag-1 -3 and D2 PAM-2 -51.
For O=C(c1ccc(N2CCOCC2)c([N+](=O)[O-])c1)N1CCN(c2ccccc2)CC1 the results were D2 ag-1 -4 and D2 PAM-2 -2.
`Cc1cc(C)c2cc(C(=O)Nc3ccc(C)c(F)c3)[nH]c2c1` gave D2 PAM-1 -27, D2 ag-1 3, D2 ag-2 0, D2 PAM-2 -35 and D2 antag 39*.
For N/C(=N\OC(=O)c1ccccc1)c1ccncc1 the results were D2 PAM-1 -25, D2 ag-1 3, D2 ag-2 3, D2 PAM-2 7 and D2 antag -12.
Cc1ccc(CN2CCN(/N=C/c3ccc(C(F)(F)F)cc3)CC2)cc1 was read as D2 PAM-1 -3, D2 ag-1 1, D2 ag-2 0, D2 PAM-2 -15 and D2 antag -26.
`O=C(c1cc([N+](=O)[O-])ccc1Cl)N1CCN(c2ccc([N+](=O)[O-])cc2)CC1` gave D2 PAM-1 7, D2 ag-1 8, D2 ag-2 0, D2 PAM-2 7 and D2 antag 41*.
Screening CC(C)(C)c1ccc(OCC(=O)NNC(=O)C2CCCO2)cc1 (stereo unspecified) returned D2 PAM-1 -2, D2 ag-1 -3, D2 ag-2 0, D2 PAM-2 1 and D2 antag 5.
`Cc1ccc(CNC(=O)c2cc3cc(C)ccc3n2C)cc1` gave D2 PAM-1 17 and D2 ag-2 2.
COc1ccccc1NC(=O)CN1C(=O)COc2ccc(S(=O)(=O)N3CCC(C)CC3)cc21 was read as D2 PAM-1 -1, D2 ag-1 -1, D2 ag-2 0, D2 PAM-2 -5 and D2 antag -10.
`CCOc1cc(C)nc(N2CCN(C3CCCCC3)CC2)n1` gave D2 PAM-1 7, D2 ag-1 -1, D2 ag-2 1, D2 PAM-2 -18 and D2 antag 40*.
`Cc1csc(NC(=O)CSc2nc3nc(C)cc(C)n3n2)n1` gave D2 ag-1 0 and D2 PAM-2 -13.
Cc1ccc(C)c(SCC(=O)Nc2cc(S(=O)(=O)N3CCOCC3)ccc2C)c1 was read as D2 PAM-1 -5, D2 ag-1 -5, D2 ag-2 0, D2 PAM-2 -2 and D2 antag 53*.
`COC(=O)Nc1ccc(C)cc1NC(=O)OC` gave D2 PAM-1 -5, D2 ag-1 -2, D2 ag-2 1, D2 PAM-2 13 and D2 antag -9.
For Cc1cc(Cl)c2oc(C(=O)N(C)C3CCOC3)c(C)c2c1 (stereo unspecified) the results were D2 PAM-1 88*, D2 ag-1 -2, D2 ag-2 0, D2 PAM-2 -14 and D2 antag -7.
`CC(=O)Nc1ccc(NC(=O)C(C)OC(=O)CCC2CCCC2)cc1` (stereo unspecified) gave D2 PAM-1 -3, D2 ag-1 -3, D2 ag-2 1, D2 PAM-2 6 and D2 antag 30*.
Screening CCn1cc(C(=O)NCCCOC)c(=O)c2cc(S(=O)(=O)N3CCc4ccccc4C3)ccc21 returned D2 ag-2 -1.
`CC(C)N(c1ccccc1)c1ccc(NC(=S)NCCN(C)C)cc1` gave D2 PAM-1 -29, D2 ag-1 5, D2 ag-2 1, D2 PAM-2 0 and D2 antag 82*.
Screening Cc1ccc(OCc2nnc(N)s2)cc1C returned D2 PAM-1 3, D2 ag-1 -6 and D2 PAM-2 -5.
Screening N/C(=N\OC(=O)c1ccc(Cl)cc1)c1ccc(Cl)cc1 returned D2 PAM-1 0, D2 ag-1 inconclusive, D2 ag-2 0, D2 PAM-2 86* and D2 antag -19.
For COc1ccc(OC)c(NC(=O)CCN2CCN(c3ccccc3OC)CC2)c1 the results were D2 PAM-1 -20, D2 ag-1 -2, D2 ag-2 14, D2 PAM-2 -79 and D2 antag 72*.
Screening CCOC(=O)C1CCN(CC(=O)Nc2c(C(=O)OC)[nH]c3ccccc23)CC1 returned D2 PAM-1 -8, D2 ag-2 35* and D2 antag 49*.
For c1ccc2c(c1)CCCN2Cc1nnnn1CC1CCCO1 (stereo unspecified) the results were D2 PAM-1 32*, D2 ag-1 -7, D2 ag-2 0, D2 PAM-2 -10 and D2 antag -22.
`C=CCc1ccccc1OCCSc1nc(-c2ccccc2F)nc2cc(=O)[nH]n12` gave D2 PAM-1 7 and D2 ag-2 1.
Cc1ccc(S(=O)(=O)N(C)C)cc1NC(=O)CSc1ccc2c(c1)OCCO2 was read as D2 PAM-1 -2, D2 ag-1 2, D2 ag-2 0, D2 PAM-2 -22 and D2 antag 36*.
For O=C(O)c1ccnc(Cl)c1 the results were D2 PAM-1 2, D2 ag-1 1, D2 ag-2 -2, D2 PAM-2 -8 and D2 antag 32*.
Screening CN1CCCC(CN2c3ccccc3Sc3ccccc32)C1 (stereo unspecified) returned D2 ag-1 -1 and D2 PAM-2 -32.
For COC(=O)c1cc2c(=O)c3ccccc3oc2nc1C the results were D2 PAM-1 12, D2 ag-1 -2, D2 ag-2 0, D2 PAM-2 -6 and D2 antag 0.
`O=C(Nc1ccnn1C1CCN(Cc2ccccc2)CC1)C1CCCC1` gave D2 PAM-1 -14, D2 ag-1 -3, D2 ag-2 0, D2 PAM-2 -39 and D2 antag 15.
